Assay results published in ChEMBL document CHEMBL3988442, “University of Dundee, Small-Polar-MMV Screening Library” (2021).
For some assays here: Results with a measured potency or affinity are listed apart.

How the values were obtained:
Set-up in all cases: scale not given: direction of the effect not stated beside the values
[1] = molecular target: Protein translocase subunit SecA (Escherichia coli (strain K12)) (UniProt P10408); assay: Assay to Identify E. coli SecA ATPase Inhibitors; type: functional; conditions: 30 µM
Protein translocase subunit SecA (Escherichia coli (strain K12)), sequence (P10408 whole entry): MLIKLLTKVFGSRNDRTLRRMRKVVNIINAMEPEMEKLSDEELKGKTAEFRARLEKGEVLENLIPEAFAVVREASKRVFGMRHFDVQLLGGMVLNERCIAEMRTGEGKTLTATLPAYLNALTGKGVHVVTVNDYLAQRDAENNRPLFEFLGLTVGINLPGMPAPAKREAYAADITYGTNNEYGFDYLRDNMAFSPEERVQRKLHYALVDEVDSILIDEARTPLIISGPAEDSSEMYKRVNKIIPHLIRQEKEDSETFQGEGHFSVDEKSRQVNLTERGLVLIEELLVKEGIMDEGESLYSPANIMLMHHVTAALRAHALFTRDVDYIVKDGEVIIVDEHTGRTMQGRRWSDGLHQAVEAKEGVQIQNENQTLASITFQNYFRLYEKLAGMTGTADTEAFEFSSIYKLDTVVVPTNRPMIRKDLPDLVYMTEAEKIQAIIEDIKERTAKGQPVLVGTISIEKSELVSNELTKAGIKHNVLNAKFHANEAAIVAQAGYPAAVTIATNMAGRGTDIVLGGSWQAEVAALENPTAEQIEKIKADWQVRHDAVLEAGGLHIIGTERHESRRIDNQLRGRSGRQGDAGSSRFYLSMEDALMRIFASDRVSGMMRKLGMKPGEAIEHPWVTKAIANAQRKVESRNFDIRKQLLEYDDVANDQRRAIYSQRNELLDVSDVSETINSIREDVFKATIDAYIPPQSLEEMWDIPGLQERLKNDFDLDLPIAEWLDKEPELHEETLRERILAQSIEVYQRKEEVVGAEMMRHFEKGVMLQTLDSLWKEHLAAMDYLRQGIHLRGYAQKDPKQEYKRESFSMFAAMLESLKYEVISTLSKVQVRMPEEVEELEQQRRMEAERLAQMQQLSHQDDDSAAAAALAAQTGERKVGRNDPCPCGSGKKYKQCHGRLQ

[2] = molecular target: T1, Ubiquitin-activating enzyme e1, putative (Leishmania donovani (strain BPK282A1)) (UniProt E9BSI1); assay: Leishmania donovani Ubiquitin Activating Enzyme (LdE1); type: functional; conditions: 30 µM
T1 sequence (whole entry): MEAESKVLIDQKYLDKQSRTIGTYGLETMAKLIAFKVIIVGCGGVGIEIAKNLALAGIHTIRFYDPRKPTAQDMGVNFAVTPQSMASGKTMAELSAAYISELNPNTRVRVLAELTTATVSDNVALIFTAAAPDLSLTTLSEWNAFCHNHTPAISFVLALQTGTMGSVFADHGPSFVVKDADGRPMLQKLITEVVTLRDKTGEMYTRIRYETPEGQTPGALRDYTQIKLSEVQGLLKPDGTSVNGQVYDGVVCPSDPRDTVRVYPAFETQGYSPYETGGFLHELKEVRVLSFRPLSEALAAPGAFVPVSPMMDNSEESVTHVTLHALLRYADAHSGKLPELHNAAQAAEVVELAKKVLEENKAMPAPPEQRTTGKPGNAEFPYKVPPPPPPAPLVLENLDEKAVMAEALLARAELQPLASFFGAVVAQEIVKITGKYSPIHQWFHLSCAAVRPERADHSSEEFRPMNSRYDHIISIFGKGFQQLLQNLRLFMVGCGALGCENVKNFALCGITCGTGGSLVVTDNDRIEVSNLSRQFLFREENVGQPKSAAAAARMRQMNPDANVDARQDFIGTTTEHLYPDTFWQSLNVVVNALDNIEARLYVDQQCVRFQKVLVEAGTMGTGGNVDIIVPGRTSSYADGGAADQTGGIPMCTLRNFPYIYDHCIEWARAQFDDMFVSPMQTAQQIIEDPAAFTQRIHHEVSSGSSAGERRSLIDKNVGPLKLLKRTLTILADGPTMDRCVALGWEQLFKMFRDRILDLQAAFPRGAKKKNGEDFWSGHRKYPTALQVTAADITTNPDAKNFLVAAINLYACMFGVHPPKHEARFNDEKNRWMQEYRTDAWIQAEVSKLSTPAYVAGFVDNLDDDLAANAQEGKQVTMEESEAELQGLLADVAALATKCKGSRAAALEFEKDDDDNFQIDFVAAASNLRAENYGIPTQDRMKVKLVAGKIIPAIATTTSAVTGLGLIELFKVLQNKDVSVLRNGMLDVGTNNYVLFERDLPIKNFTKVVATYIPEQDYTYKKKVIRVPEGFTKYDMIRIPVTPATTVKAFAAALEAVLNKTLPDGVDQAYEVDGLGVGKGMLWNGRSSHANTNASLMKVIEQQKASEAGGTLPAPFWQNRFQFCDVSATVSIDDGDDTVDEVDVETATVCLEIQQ

[3] = molecular target: Sialic acid-binding Ig-like lectin 9 (Homo sapiens) (UniProt Q9Y336); assay: Hs-Siglec9 ALPHAscreen SOP 20170721; conditions: 10 µM
Sialic acid-binding Ig-like lectin 9 (Homo sapiens), sequence (Q9Y336 whole entry): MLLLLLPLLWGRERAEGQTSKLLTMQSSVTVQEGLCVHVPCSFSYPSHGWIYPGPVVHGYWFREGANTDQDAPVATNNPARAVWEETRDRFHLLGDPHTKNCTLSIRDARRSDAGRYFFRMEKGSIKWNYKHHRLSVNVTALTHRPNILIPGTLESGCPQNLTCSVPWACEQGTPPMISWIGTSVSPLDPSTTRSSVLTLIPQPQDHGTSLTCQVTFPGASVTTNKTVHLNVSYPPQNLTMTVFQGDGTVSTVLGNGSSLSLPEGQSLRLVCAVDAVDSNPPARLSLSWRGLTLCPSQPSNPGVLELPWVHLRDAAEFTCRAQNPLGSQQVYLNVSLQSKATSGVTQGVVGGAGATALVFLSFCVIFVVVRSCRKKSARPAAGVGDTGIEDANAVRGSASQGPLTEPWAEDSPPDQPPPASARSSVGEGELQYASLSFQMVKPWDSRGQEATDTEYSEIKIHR

Trypanosoma cruzi = assay: Trypanosoma cruzi phosphomannomutase and mannose-1-phosphate guanylyltransferase assay; type: functional; conditions: 10 µM
[4] = molecular target: T2, Arginase-2, mitochondrial (Homo sapiens) (UniProt P78540); assay: in vitro enzyme assay to detect the production of urea directly proportional to the activity of Arginase II; type: functional; conditions: 33.3 µM; further: in the data most compounds retested in dose-response had high values
T2 sequence (whole entry): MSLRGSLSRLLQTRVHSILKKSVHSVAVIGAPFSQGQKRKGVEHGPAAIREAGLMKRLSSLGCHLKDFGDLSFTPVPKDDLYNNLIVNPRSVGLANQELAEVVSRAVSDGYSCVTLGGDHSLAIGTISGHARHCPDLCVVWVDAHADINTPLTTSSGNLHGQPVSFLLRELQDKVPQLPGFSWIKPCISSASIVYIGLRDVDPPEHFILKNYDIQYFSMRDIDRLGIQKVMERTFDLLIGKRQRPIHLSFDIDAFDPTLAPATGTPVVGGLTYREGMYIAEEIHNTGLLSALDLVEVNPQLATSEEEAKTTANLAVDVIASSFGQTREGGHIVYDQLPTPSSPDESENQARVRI

[5] = molecular target: T3, Proteasome subunit beta (Trypanosoma cruzi) (UniProt O96673); assay: Trypanosoma cruzi proteasome chymotrypsin-like activity (TcProtChymo) assay.; further: in the data most compounds retested in dose-response had high values; type: functional; conditions: 9.37 µM
T3 sequence (whole entry): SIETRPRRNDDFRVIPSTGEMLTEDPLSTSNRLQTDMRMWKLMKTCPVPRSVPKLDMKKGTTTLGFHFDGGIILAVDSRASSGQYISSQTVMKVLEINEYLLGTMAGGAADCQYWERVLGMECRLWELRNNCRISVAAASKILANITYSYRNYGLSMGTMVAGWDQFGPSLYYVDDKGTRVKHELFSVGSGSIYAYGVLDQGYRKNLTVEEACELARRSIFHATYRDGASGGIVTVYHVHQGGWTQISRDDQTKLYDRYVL

Homo sapiens = organism: Homo sapiens; assay: To identify inhibition of the IFN signalling (Jak-Stat) pathway via expression of an eGFP reporter gene under the control of an IFN-stimulated response element (ISRE) containing MxA promoter.; type: functional; conditions: 30 µM
[6] = molecular target: T4, Tyrosyl-tRNA synthetase, putative (Trypanosoma cruzi (strain CL Brener)) (UniProt Q4DSP6); assay: Trypanosoma cruzi tyrosyl tRNA synthetase (TcYRS) _High Tyrosine SOP; type: functional; conditions: 30 µM; further: in the data most compounds retested in dose-response had high values
T4 sequence (whole entry): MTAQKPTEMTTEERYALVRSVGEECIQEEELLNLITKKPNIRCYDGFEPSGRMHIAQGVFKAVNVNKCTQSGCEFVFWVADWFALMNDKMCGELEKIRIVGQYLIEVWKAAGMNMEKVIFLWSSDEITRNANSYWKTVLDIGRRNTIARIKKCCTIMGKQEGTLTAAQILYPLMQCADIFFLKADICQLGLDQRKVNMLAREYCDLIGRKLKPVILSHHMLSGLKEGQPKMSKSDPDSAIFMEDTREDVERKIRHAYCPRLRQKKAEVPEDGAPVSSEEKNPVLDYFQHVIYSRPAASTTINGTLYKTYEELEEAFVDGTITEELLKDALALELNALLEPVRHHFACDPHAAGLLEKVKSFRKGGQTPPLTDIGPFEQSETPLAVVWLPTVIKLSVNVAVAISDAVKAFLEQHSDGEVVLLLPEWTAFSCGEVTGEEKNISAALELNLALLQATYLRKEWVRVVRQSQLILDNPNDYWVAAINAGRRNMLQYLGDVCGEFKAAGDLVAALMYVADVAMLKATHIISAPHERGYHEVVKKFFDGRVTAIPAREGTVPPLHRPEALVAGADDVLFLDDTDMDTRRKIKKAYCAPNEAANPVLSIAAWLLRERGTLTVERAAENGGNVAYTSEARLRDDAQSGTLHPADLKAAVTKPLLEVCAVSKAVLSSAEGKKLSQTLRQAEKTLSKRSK

[7] = molecular target: T4, Tyrosyl-tRNA synthetase, putative (Trypanosoma cruzi (strain CL Brener)); assay: Trypanosoma cruzi tyrosyl tRNA synthetase (TcYRS) SOP; type: functional; conditions: 30 µM
[8] = molecular target: Chromo domain-containing protein 1 (Saccharomyces cerevisiae (strain ATCC 204508 / S288c) (Baker's yeast)) (UniProt P32657); assay: ScCHD-1 Enzyme Inhibition Assay; type: functional; conditions: 30 µM; further: in the data most compounds retested in dose-response had high values
Chromo domain-containing protein 1 (Saccharomyces cerevisiae (strain ATCC 204508 / S288c) (Baker's yeast)), sequence (P32657 whole entry, the tested form may be a part): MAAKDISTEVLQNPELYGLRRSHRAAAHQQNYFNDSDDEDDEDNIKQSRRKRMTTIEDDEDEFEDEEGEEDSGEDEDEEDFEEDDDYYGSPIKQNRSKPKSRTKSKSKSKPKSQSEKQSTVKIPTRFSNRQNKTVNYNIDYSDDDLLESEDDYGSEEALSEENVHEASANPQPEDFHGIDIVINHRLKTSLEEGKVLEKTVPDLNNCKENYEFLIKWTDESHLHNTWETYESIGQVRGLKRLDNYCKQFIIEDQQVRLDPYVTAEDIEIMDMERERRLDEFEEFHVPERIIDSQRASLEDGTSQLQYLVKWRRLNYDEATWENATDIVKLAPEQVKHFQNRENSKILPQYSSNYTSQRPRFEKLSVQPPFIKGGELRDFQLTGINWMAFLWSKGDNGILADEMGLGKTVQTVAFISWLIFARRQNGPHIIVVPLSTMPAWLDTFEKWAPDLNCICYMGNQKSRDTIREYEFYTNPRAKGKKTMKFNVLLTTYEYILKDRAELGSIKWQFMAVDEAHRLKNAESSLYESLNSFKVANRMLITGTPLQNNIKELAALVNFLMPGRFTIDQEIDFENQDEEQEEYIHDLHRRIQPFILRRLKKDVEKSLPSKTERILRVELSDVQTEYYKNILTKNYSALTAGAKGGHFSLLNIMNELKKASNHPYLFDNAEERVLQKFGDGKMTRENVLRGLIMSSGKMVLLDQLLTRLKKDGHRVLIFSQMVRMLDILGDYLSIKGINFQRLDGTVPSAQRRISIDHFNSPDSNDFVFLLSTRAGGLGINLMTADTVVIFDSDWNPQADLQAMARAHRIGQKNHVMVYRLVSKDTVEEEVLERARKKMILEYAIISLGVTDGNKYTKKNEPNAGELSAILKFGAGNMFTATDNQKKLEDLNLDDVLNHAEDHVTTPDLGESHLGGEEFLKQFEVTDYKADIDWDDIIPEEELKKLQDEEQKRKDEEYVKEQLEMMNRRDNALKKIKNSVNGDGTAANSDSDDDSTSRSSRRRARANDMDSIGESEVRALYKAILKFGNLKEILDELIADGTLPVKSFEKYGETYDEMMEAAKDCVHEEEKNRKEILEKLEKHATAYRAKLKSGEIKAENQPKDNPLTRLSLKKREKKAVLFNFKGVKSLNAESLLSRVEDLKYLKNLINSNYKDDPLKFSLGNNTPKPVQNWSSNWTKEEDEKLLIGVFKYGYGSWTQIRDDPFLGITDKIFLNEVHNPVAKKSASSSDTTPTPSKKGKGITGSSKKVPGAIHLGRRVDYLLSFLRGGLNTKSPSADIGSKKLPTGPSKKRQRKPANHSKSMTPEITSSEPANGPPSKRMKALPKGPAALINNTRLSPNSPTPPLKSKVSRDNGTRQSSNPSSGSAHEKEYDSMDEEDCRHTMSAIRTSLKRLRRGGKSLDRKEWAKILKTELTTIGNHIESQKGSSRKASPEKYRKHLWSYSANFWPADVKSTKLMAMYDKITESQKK

| Compound | Percent Effect [1] [%] | Percent Effect [2] [%] | Percent Effect [3] [%] | Percent Effect (Trypanosoma cruzi) [%] | Percent Effect [4] [%] | Percent Effect [5] [%] | Percent Effect (Homo sapiens) [%] | Percent Effect [6] [%] | Percent Effect [7] [%] | Percent Effect [8] [%] |
| --- | --- | --- | --- | --- | --- | --- | --- | --- | --- | --- |
| Cc1ccc(NC2CCN(C(=O)c3cnc(C)s3)CC2)nn1 | -3.62 | 10.7 | -0.486 | -3.01 | 0.887 | -0.594 | 15.9 | 5.79 | 12.8 | -6.74 |
| CNC(=O)c1cccnc1Oc1ccccc1 | -2.06 | 19.5 | 16.3 | 5.07 | 0 | 13.5 | 10 | 4.83 | 12.5 | -9.58 |
| CN1CCOC(CNC(=O)CCCOCCc2ccccc2)C1 (stereo not given) | -3.33 | 17.9 | -5.99 | 9.86 | 3.28 | 9.13 | 19.5 | 4.31 | 22.9 | -6.94 |
| CCOCC1CN(Cc2ccc(OC)cc2)Cc2nn(C)cc21 (stereo not given) | -9.46 | 3.9 | 2.27 | -1.46 | 0.405 | 9.62 | 15.7 | 2.63 | 2.56 | 0.496 |
| CS(=O)(=O)N1CCC(NC(=O)COc2ccc(Cl)c(Cl)c2)CC1 | -0.592 | 15.6 | -0.737 | -2.24 | -2.66 | 3.86 | 10.2 | 13.7 | 28.2 | -8.55 |
| O=C(NCCNC(=O)c1scnc1Cl)c1ccccc1 | -3.41 | 16 | 3.33 | 2.01 | -0.887 | 14.2 | 9.89 | 7.89 | 17.9 | -5 |
| CN(C)CCN1C(=O)CCC12CCN(C(=O)c1cccnc1)CC2 | -1.32 | 3.9 | -3.7 | -0.75 | 0.457 | 5.75 | 3.46 | 1.93 | 2.5 | -20.4 |
| O=C1CC2(CCCCN2C(=O)c2ccsc2)CN1CC1CC1 (stereo not given) | -4.46 | 11.7 | 1.96 | 2.44 | 4.57 | 0.429 | -8.36 | 8.7 | 15 | -4.62 |
| O=C1CCC2(CCCN(CCc3ccccc3)C2)N1Cc1cccnc1 (stereo not given) | -0.897 | 22.1 | -2.1 | -2.44 | 2.28 | 18.8 | 4.75 | 12.6 | 10 | -8.73 |
| O=C(NCCc1ccccc1)C1CCCN(c2ccc3nncn3n2)C1 (stereo not given) | -3.44 | 2.7 | -1.4 | -8.05 | 1.75 | 17.6 | -5.46 | 5.85 | 7.32 | -3.81 |
| Cc1cc(CN2CCCC2Cn2cncn2)no1 (stereo not given) | -4.42 | 17.9 | -10.5 | 11.9 | -2.05 | 17 | 0.869 | 3.35 | 20.5 | -10.5 |
